According to the supplement of paper PMC3414501:
Structures can show the parent of a compound that is named as a salt.

Tested on: S. cerevisiae SK1 pCDA2-eGFP (USY613), sporulating;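 active = score above 5; some higher scores were not called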
Experiment: CDA2-GFP sporulation assay sensitivity score (z-score vs DMSO controls); higher = stronger inhibition of sporulation, active = hit call of the paper

CDA2-GFP sporulation assay sensitivity score, inactive:
COc1ccc(CC(C)NCC(O)c2ccc(O)c(NC=O)c2)cc1 (stereo not drawn) [Formoterol fumarate dihydrate] (stock concentration (mM, diluted 1:100): 7) 0.41
CN1C(=O)CC[C@H]1c1cccnc1 [Cotinine] (stock concentration (mM, diluted 1:100): 10) -0.11
O=c1c(O[C@@H]2O[C@H](CO)[C@H](O)[C@H](O)[C@H]2O)c(-c2ccc(O)c(O)c2)oc2cc(O)cc(O)c12 [Hyperoside] (stock concentration (mM, diluted 1:100): 8.8) 0.06
COc1cc2nc(N(C)CCCNC(=O)C3CCCO3)nc(N)c2cc1OC (stereo not drawn) [Alfuzosin] (stock concentration (mM, diluted 1:100): 10) 0.06
Cc1c(O)c(=O)ccn1C [Deferiprone] (stock concentration (mM, diluted 1:100): 10) 2.38
COC(=O)C1=C(C)NC(C)=C(C(=O)OC(C)C)C1c1cccc2nonc12 (stereo not drawn) [Isradipine] (stock concentration (mM, diluted 1:100): 9.9) 1.45
CC12CC3CC(C)(C1)CC(N)(C3)C2 [Memantine hydrochloride] (stock concentration (mM, diluted 1:100): 8.3) 2.32
CC(=O)SCC(Cc1ccccc1)C(=O)NCC(=O)OCc1ccccc1 (stereo not drawn) [Acetorphan] (stock concentration (mM, diluted 1:100): 10) 0.9
